Reference: PubChem BioAssay (NCI)
Compounds without any hit were thinned out: in the full panel of roughly 83,000, 20% have a hit.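 A percent growth of 40 corresponds to 60% growth inhibition; 0 means no net growth; -100 means all cells died. Active threshold: below 10.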 A number with no mark means an inactive call. Active and inactive are the calls of the source.

Key:
Experiment in all cases: NCI-60 one-dose screen, 48 h (100 = growth as untreated, 0 = no growth, -100 = all killed)
NCI-H23 lung = details: 10 µM unless noted
NCI-H226 lung = details: 10 µM unless noted
NCI-H322M lung = details: 10 µM unless noted
HOP-62 NSCLC = details: 10 µM unless noted
NCI-H460 lung = details: 10 µM unless noted
HOP-92 NSCLC = details: 10 µM unless noted
NCI-H522 lung = details: 10 µM unless noted
A549/ATCC NSCLC = details: 10 µM unless noted
786-0 renal = details: 10 µM unless noted
COLO 205 colon = details: 10 µM unless noted
DU-145 prostate = details: 10 µM unless noted
K-562 leukemia = details: 10 µM unless noted
MALME-3M melanoma = details: 10 µM unless noted
MDA-MB-231 breast = details: 10 µM unless noted
RXF 393 renal = details: 10 µM unless noted
SF-268 CNS = details: 10 µM unless noted
SF-295 CNS = details: 10 µM unless noted
SF-539 CNS = details: 10 µM unless noted
UACC-257 melanoma = details: 10 µM
M14 melanoma = details: 10 µM unless noted

| Structure (SMILES) | growth (NCI-H23 lung) | growth (NCI-H226 lung) | growth (NCI-H322M lung) | growth (HOP-62 NSCLC) | growth (NCI-H460 lung) | growth (HOP-92 NSCLC) | growth (NCI-H522 lung) | growth (A549/ATCC NSCLC) | growth (786-0 renal) | growth (COLO 205 colon) | growth (DU-145 prostate) | growth (K-562 leukemia) | growth (MALME-3M melanoma) | growth (MDA-MB-231 breast) | growth (RXF 393 renal) | growth (SF-268 CNS) | growth (SF-295 CNS) | growth (SF-539 CNS) | growth (UACC-257 melanoma) | growth (M14 melanoma) |
| --- | --- | --- | --- | --- | --- | --- | --- | --- | --- | --- | --- | --- | --- | --- | --- | --- | --- | --- | --- | --- |
| CN1CCN(c2ccc3c(C(N)=O)c(NC(=O)c4ccc(C(C)(C)C)cc4)sc3c2)CC1 | 79.7% | 104% | 94.7% | 86.6% | 53.8% | 79% | 103% | 76.2% | 71.2% | 70.1% | 87.4% | 21.2% | 81.6% | 90.6% | 81.8% | 97.6% | 79.8% | 63.6% | 92.7% | 90% |
| O=C1Nc2cc(OC(F)(F)F)ccc2Oc2ccc(-c3ccnc(N4CCNCC4)c3)cc21 | 27.4% | 53% | 39% | 21.6% | -80.6% (active) | -0.729% (active) | -57.2% (active) | 9.42% (active) | -62.7% (active) | -80.2% (active) | -48.5% (active) | -11.4% (active) | -79.3% (active) | -38.2% (active) | -73.4% (active) | 26.8% | -25.7% (active) | -89.8% (active) | 77.3% | -90.5% (active) |
| COc1ccc(OC)c([C@H]2c3[nH]c4ccccc4c3C[C@H]3C(=O)N(CCCCCCC(=O)NO)CC(=O)N23)c1 | 100% | 103% | 93.3% | 85.4% | 87.1% | 82% | 69.2% | 106% | 99.5% | 86.4% | 90.1% | 54.2% | 61.6% | 82.3% | 107% | 104% | 94.7% | 78.5% | 67.2% | 83.3% |
| O=C1[C@H]2Cc3c([nH]c4ccccc34)[C@@H](c3c(Cl)cccc3Cl)N2C(=O)CN1C1CCN(Cc2ccccc2)CC1 | 104% | 103% | 101% | 90.7% | 8% (active) | 83.8% | 38.2% | 94.2% | -58.2% (active) | 101% | 39.2% | 5.96% (active) | 61.4% | 89.3% | 81.6% | 73.8% | 106% | 93.5% | 105% | 78.1% |
| N#C/C(=C\c1ccc(Cl)cc1Cl)C(N)=O | 104% | 109% | 100% | 101% | 106% | 122% | 93.9% | 109% | 101% | 117% | 114% | 80.3% | 105% | 100% | 102% | 101% | 107% | 104% | 109% | 99.4% |
| CCC(=O)Nc1cc(Nc2cc(NC3CC3)n3ncc(C#N)c3n2)ccc1C | 15.3% | 26.4% | 19.4% | 24.8% | 16.1% | 6.91% (active) | 27% | 26.9% | 42% | 30.4% | 44.7% | 22.9% | 30.8% | 19.5% | -8.35% (active) | 35% | 21.7% | 21.8% | 34.2% | 14.9% |
| COc1ccc(Cn2cc3c(c2-c2ccccc2)CCCc2cnoc2-3)cc1 | 77.6% | 79% | 76% | 63.8% | 26.9% | 72% | 34.9% | 56.6% | 73.3% | 40.9% | 78.9% | 28.5% | 41.9% | 60.8% | 76.4% | 73.1% | 30% | 52.6% | 76% | 40.5% |
| C#CCOc1ccc(/C=N/Nc2nc(-c3cc(Cl)ccc3Cl)cs2)cc1 | 75.3% | 77.2% | 105% | 104% | 96.8% | 69.7% | 84.3% | 103% | 107% | 105% | 102% | 78.7% | 99.3% | 84.7% | 111% | 95.7% | 89.7% | 102% | 103% | 94.8% |
| O=[N+]([O-])c1ccc(-c2nnc(SCc3ccc(O)c4ncccc34)n2-c2ccccc2)cc1 | 13.7% | 87.3% | 41.7% | 23.2% | 5.75% (active) | -24.4% (active) | 9.93% (active) | 22.4% | 30.8% | 110% | 29% | 21.2% | 19.6% | 24.8% | 16.3% | 23.6% | 5.71% (active) | 11.7% | 42.5% | 24.2% |
| C=C(C)[C@@H]1CC[C@]2(COS(C)(=O)=O)CC[C@]3(C)[C@H](CC[C@@H]4[C@@]5(C)CCCNC(C)(C)[C@@H]5CC[C@]43C)[C@@H]12 | 82% | 86.5% | 94.7% | 101% | 13.5% | 76.4% | 85.4% | 54.2% | 91.5% | 0.735% (active) | 42.1% | 1.12% (active) | 97% | 91.6% | 85.3% | 106% | -40.1% (active) | 84.9% | 107% | 84% |
| COc1cc(/C=N/n2cnc3oc(-c4ccccc4)cc3c2=N)cc(CN2CCCCC2)c1O | -56.4% (active) | -3.78% (active) | -1.45% (active) | -39.2% (active) | -72.7% (active) | 86.2% | -42.2% (active) | -68.8% (active) | -79.5% (active) | 11.7% | -82.8% (active) | 3.54% (active) | -81% (active) | -73.4% (active) | -66.7% (active) | -66.9% (active) | -96% (active) | -87.9% (active) | -27% (active) | -83.5% (active) |
| CN(C)C(=O)C1=NC(CO)C(=O)N(c2ccc(Cl)cc2)N1 (stereo not given) | 104% | 105% | 98.6% | 98.9% | 104% | 91.4% | 97.1% | 99% | 93.9% | 105% | 107% | 109% | 101% | 97.9% | 120% | 97.8% | 103% | 95.8% | 107% | 92.8% |
| CN(c1ccc(Cl)cc1)S(=O)(=O)c1ccc(-c2cnc(C3CC3)o2)cc1 | 23.8% | 14.5% | 55% | 45.6% | 8.85% (active) | 63.9% | 30.8% | 24.3% | 31.9% | -7.11% (active) | 15.9% | 10.4% | 77.8% | 22.3% | 46.5% | 40.2% | 18% | 10.4% | 66.1% | 24.9% |
| C/C(=N/Nc1nc(N/N=C(/C)c2ccc([N+](=O)[O-])cc2)nc(N2CCOCC2)n1)c1ccc([N+](=O)[O-])cc1 | 57.9% | 41.9% | 86.7% | 86.2% | 78.1% | 64.1% | 61.7% | 73.9% | 66.9% | 94.8% | 81% | 79.7% | 69.4% | 43.5% | 69.2% | 96% | 66.5% | 15.5% | 99.2% | 74.5% |
